Screening results (PubChem BioAssay)
KCNQ2 enhance = KCNQ2 (rat) channel potentiation; O88943; CHO-K1 KCNQ2, FluxOR thallium flux fluorescence; active compounds read high; B-score at 10 µM; 310,000 compounds, 0.54% hits;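 active means fluorescence ratio B-score at least 3 SD of library B-scores, with initial fluorescence B-score within 3 of them, cut at about 5.3 in these data; same plate scores as AID 2156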;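 further: B-score of peak minus minimum over baseline fluorescence ratio after K+ and Tl+ stimulus; positive B-score means potentiation of KCNQ2 with more thallium influx and brighter signal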
Target sequence (O88943 whole entry, looked up): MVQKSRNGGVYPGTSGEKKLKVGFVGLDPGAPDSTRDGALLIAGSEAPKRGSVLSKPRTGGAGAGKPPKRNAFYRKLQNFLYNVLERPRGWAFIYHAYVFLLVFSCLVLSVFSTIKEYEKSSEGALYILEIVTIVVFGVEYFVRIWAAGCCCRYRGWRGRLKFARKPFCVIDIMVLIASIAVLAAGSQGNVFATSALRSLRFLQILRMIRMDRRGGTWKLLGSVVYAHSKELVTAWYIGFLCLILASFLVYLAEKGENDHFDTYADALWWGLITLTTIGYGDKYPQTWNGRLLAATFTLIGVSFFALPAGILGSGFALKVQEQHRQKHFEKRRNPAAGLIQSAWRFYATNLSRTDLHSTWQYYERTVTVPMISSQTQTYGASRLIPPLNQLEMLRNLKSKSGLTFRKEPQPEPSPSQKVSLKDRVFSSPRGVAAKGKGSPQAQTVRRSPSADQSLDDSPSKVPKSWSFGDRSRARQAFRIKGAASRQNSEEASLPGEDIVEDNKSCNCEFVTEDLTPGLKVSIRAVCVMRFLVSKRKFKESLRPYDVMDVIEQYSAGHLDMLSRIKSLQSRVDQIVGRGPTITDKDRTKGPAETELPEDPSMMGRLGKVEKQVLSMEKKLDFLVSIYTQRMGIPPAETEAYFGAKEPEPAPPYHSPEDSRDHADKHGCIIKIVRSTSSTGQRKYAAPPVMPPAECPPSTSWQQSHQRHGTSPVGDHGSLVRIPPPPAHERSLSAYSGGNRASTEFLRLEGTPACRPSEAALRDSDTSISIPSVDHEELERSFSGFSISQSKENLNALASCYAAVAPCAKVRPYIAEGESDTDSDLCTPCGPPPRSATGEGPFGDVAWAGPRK
KCNQ2 inh = inhibitors of rat KCNQ2 potassium channel; AID 2156; 310,000 compounds, 1.1% hits; O88943; B-score at 10 µM; CHO-K1 KCNQ2, FluxOR thallium flux, 20 min; active compounds read low;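 active means fluorescence ratio B-score at most minus 3 library SDs, with starting brightness B-score within 2 library SDs, cut at about -5.5 in these data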
Starred values were filed as active, the others as inactive; i = inactive; · = no result shown. Only some compounds are listed: those with a hit (about 1.6% of all), similar ones and a draw of the others.

SMILES | KCNQ2 enhance | KCNQ2 inh
Cc1ccc(/C=C/C(=O)Nc2ccc(S(=O)(=O)Nc3onc(C)c3C)cc2)cc1 | · | i
COc1cccc(N2CCN(c3ncnc4c3[nH]c3ccccc34)CC2C)c1 (configuration not stated) | -11 | -11*
CCOc1ccc(C(=O)n2cnnc2N)cc1 | 2.7 | i
COc1ccc(COC(=O)c2ccc(C)c(S(=O)(=O)N3CCOCC3)c2)cc1F | · | i
CC(C)c1c(C(=O)N/N=C/c2ccccc2OCc2c(F)cccc2Cl)nnn1-c1nonc1N | · | i
Cc1ccc(NC(=O)CN2CCC(NC(=O)Cc3ccccc3)CC2)c(C)c1 | · | i
O=[N+]([O-])c1ccc(Nc2nc(N/N=C\c3ccc4c(c3)OCO4)nc(N3CCCCC3)n2)cc1 | -5.8 | -5.8*
CC1CCC(C(C)C)C(OC(=O)C2=C3c4ccccc4S(=O)(=O)N3CC2)C1 (configuration not stated) | -6.1 | -6.1*
CCN1CCc2nc3ccccc3c(C(=O)Nc3ccc(NC(C)=O)cc3)c2C1 | 0.89 | i
CSc1ccccc1C(=O)N(C)Cc1ccccc1 | · | i
O=C(c1ccco1)n1nc(-c2ccccc2)nc1NCc1ccco1 | 0.1 | i
CCOc1ccccc1N1C(=O)CN(Cc2ccc(OC)c(OC)c2)C1=S | 1.6 | i
Cc1ccc(-n2nc3c(=O)n(C(C)C(=O)NCCCc4ccccc4)nc(C)c3c2C)cc1 (configuration not stated) | · | i
N/C(Cc1ccc([N+](=O)[O-])cc1)=N\OC(=O)CC1CCCCC1 | 8* | i
CSc1ccc(CN(C)C(=O)C(Cc2ccccc2)NC(=O)c2ccccc2)cc1 (configuration not stated) | -5.5 | -5.5*
CC(C)(C)n1nnnc1C(c1cccnc1)N(Cc1ccccc1)Cc1cccs1 (configuration not stated) | · | i
CCOc1c2ccc(C(=O)NCc3ccc(C)cc3)cc2nn1CCOC | 0.67 | i
CCN1CCSc2ccc(C(=O)NCc3cc(Br)ccc3OC)cc21 | · | i
Cc1cccc(NC(=O)c2ccccc2NC(=O)c2ccccc2)n1 | · | i
CCOC(=O)c1cnn(-c2ccccc2)c1-n1cccc1C(=O)C(=O)Nc1ccccc1C(F)(F)F | -7 | -7*
COc1ccccc1NS(=O)(=O)c1ccc(NC(=O)N2CCCCC2)cc1 | · | i
CCOC(=O)c1c(NC(=O)C2CCCCC2)sc2c1CCN(C(C)C)C2 | 0.48 | i
O=C1N/C(=C/c2ccc(N3CCOCC3)o2)C(=O)N1c1cccc(Cl)c1 | · | i
COc1ccc(CNC(=O)c2nc(S(=O)(=O)Cc3ccccc3)ncc2Cl)cc1 | · | i
O=C(C[n+]1cc(Br)cc2ccccc21)c1ccc(Br)cc1 | -6.1 | -6.1*
SMILES | KCNQ2 enhance | KCNQ2 inh
O=C(COC(=O)C1CCN(c2ccc(C(F)(F)F)cn2)CC1)c1ccccc1Cl | · | i
Cc1ccc(C(=O)COC(=O)C2C3C=CC(C3)C2C(=O)OCC(=O)c2ccc(C)c(C)c2)cc1C (configuration not stated) | -7.5 | -7.5*
O=C(CC1CCCCC1)Nc1ccccc1-c1ccccc1 | 6.5* | i
CCOc1ccc(CNc2nc3ccccc3n2CCN2CCOCC2)cc1 | · | i
CC1(C)CC1C(=O)Nc1ccc([N+](=O)[O-])cc1Br (configuration not stated) | 1.4 | i
CC(C)Cn1ccc(=O)n(CC(C)C)c1=O | · | i
COC(=O)c1ccccc1NC(=O)CN1CCc2ccccc2C1 | -7.8 | -7.8*
Cc1ccc(F)cc1NC(=O)CN1C(=O)NC2(CCCc3ccccc32)C1=O (configuration not stated) | · | i
CCOC(=O)c1c(N)sc(-c2ccccc2)c1C | · | i
O/N=C(/CCc1ccccc1)c1ccc2c(c1)OCCO2 | -5.9 | -5.9*
CCCNC(=S)N1CCC(NC(=O)c2ccc(C)cc2)CC1 | -7.3 | -7.3*
CN(CC(=O)Nc1cc(Cl)cc(Cl)c1)Cc1cccs1 | -5.6 | -5.6*
COc1ccc(-c2cc(N)n(S(=O)(=O)c3c(F)c(F)c(F)c(F)c3F)n2)cc1OC | -8.8 | -8.8*
COc1ccc(C(=O)Nc2ccccc2C(=O)N/N=C/c2cccc3ccccc23)cc1 | -5.8 | -5.8*
O=S(=O)(O)c1cccnc1SCc1ccccc1 | · | i
CC1=NN(C(=O)c2cccnc2)C(O)(C(F)(F)F)C1 (configuration not stated) | 11* | i
CCCN(CC(=O)Nc1ccccc1C)C(=O)C1CCN(c2ncnc3sc(C)c(C)c23)CC1 | -6.8 | -6.8*
Cc1nc(N2CCN(c3ccccc3)CC2)nc2c1C(=O)CC(c1ccccc1)C2 (configuration not stated) | -6.1 | -6.1*
COCCNC(=O)c1c[nH]c2ccc(S(=O)(=O)N(C)c3ccc(C)c(C)c3)cc2c1=O | 0.32 | i
Cc1ccc(-n2c(SCC(N)=O)nc3c(c2=O)C2(CCCC2)Cc2ccccc2-3)cc1 | -5.6 | -5.6*
CC(C)C(NS(=O)(=O)c1ccc2c(c1)Cc1cc(S(=O)(=O)NC(C(=O)O)C(C)C)ccc1-2)C(=O)O (configuration not stated) | · | i
COc1ccc(C)c(NC(=O)NCCc2cnc[nH]2)c1 | · | i
COc1ccc(/C=N/N(C)C2=NCCN2)c(OC)c1OC | 0.05 | i
CCc1nn(C(C)C(=O)N2CC(C)CC(C)C2)c(=O)c2cc3occc3n12 (configuration not stated) | -8.1 | -8.1*
Cc1oc(-c2ccccc2)nc1Cn1cccc1C1=NC(c2ccccc2)CO1 (configuration not stated) | -6 | -6*
SMILES | KCNQ2 enhance | KCNQ2 inh
C=CCOn1c(=O)c(-c2ccc(OCC)cc2)[n+]([O-])c2ccccc21 | · | i
Cc1cccc(C(C)C)c1NC(=O)C(C)OC(=O)Cc1n[nH]c(=O)c2ccccc12 (configuration not stated) | -6.7 | -6.7*
CCOC(=O)COc1c(OC)cc(Cl)cc1C1Nc2ccccc2C(=O)N1c1ccc(F)cc1 (configuration not stated) | · | i
COc1cccc(C(=O)NN/C(C)=C/C(=O)C(F)(F)C(F)(F)C(F)(F)F)c1 | 8.5* | i
COC(=O)c1cn(NC(=O)Cc2ccc(OC)c(OC)c2)c(=O)c2ccccc12 | · | i
Cc1ccc(C23CC4CC(CC(C(N)=O)(C4)C2)C3)cc1 | 2 | i
C/C(=N\NC(=O)c1nnn(-c2nonc2N)c1CN1CCCCCC1)c1ccc(Br)cc1 | · | i
Cc1cc(C)nc(NCC(O)CNc2ccccc2C)n1 (configuration not stated) | 0.82 | i
CNc1cc(CSc2ccc(Cl)cc2)nc(C)n1 | 1.2 | i
COc1ccccc1NC(=O)/C(C#N)=C/c1cccnc1 | · | i
Nc1nc(CCl)nc(N(c2ccccc2)c2ccccc2)n1 | 1.4 | i
CC(=O)Nc1cc(C(F)(F)F)ccc1N1CCOCC1 | 0.43 | i
O=C(C1=C[C@@H](c2csc3ccccc23)C[C@@H](OCc2ccc(CO)cc2)O1)N1CCOCC1 | · | i
CCOC(=O)c1c(-c2ccc(C)o2)csc1NC(=O)CN1CCOCC1 | · | i
CCCC(=O)c1ccc(O)cc1O | · | i
COc1ccccc1C(=O)Nc1c(C(=O)N(CCN(C)C)Cc2ccco2)oc2ccccc12 | -7 | -7*
CCOC(=O)C1CCN(C(c2cc3ccc(C)c(C)c3[nH]c2=O)c2nnnn2C2CCCCC2)CC1 (configuration not stated) | · | i
COc1cccc(C(=O)NCCS(=O)(=O)NCc2ccco2)c1 | · | i
